G9a inh – inhibitors of human histone lysine methyltransferase G9a; Q96KQ7; G9a H3K9 monomethylation, AlphaScreen, 2 h; Potency, µM (doses to about 102 µM), for the others: at the highest dose activity, negative = inhibition, hits mostly inhibitors; 350,000 tested, 8.8% active; AID 504332; note: potency is the fitted concentration of half-maximal effect; % is set by controls: 0 for no effect and ±100 for the full control effect; nearly all actives have a fitted effect of over 75% in size
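Methyltransferase reactions run at room temperature for 2 h (20 nM enzyme, 500 nM biotin-H3K9 peptide, 20 uM SAM) after a 15 min compound preincubation; product detected by AlphaScreen beads and anti-H3K9me1 antibody.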
BAZ2B block – blocks human BAZ2B | AID 504333 | Potency, µM (top dose mostly 114 µM), for the others: top-dose activity change, negative = inhibition, hits mostly inhibitors | AlphaScreen BAZ2B-H3K14Ac peptide displacement | 360,000 tested, 4.4% active; note: potency is the fitted concentration of half-maximal effect; % is set by controls: 0 for no effect and ±100 for the full control effect; nearly all actives have a fitted effect of over 60% in size
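AlphaScreen displacement of biotin-H3(5-23)K14Ac peptide (50 nM final) from BAZ2B (50 nM final) in PBS pH 7.4, 0.01% Tween-20; complex preformed 30 min RT, then compounds (top 110 uM) 30 min RT, beads 20 min dark.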
CtBP-E1A inh – CtBP/E1A binding inhibition; AID 651724; activity change, % (test concentration not listed); AlphaScreen GST-E1A/His-CtBP binding, 1536-well; hits give low values; 340,000 tested, 0.49% active; in the data active = activity change below about -65%; inconclusive = mostly about -30% to -63%; note: % is set by controls: 0 for no effect and ±100 for the full control effect
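Protein mix (5X: 125 nM each GST-E1A, His-CtBP) was incubated with pinned compound 2 h at 37 deg C in dark, in 50 mM Tris pH 8.0 buffer with 300 mM NaCl. Glutathione donor and nickel acceptor beads followed; AlphaScreen signal read after 1 h.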
Six1-Eya2 blk – Six1/Eya2 interaction inhibition; AlphaScreen GST-Six1/His-Eya2 binding, biochemical; hits give low values; activity change, % (concentration not given with the values); 360,000 tested, 0.56% active; in the data active = activity change below about -65%; inconclusive = mostly about -30% to -63%; note: % is set by controls: 0 for no effect and ±100 for the full control effect
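AlphaScreen with GST-Six1 and His-Eya2 (5X mix: 250 nM and 500 nM), glutathione donor and nickel acceptor beads; buffer 50 mM Tris pH 8.0, 300 mM NaCl, 1 mM TCEP; 1 h at 37 C in the dark.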
HP1b chromo inh – inhibitors of HP1-beta chromodomain binding to methylated histone tails; 390,000 tested, 0.56% active; AlphaScreen HP1-beta / biotin-H3K9me3 peptide binding; P83916; Potency, µM (series often up to 114 µM), inactives show top-dose activity change, negative = inhibition, actives largely listed as inhibitors; note: potency is the fitted concentration of half-maximal effect; nearly all actives have a fitted effect of over 70% in size
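AlphaScreen: HP1-beta (50 nM) preformed 30 min with biotin-H3(1-18)K9me3 peptide (50 nM) in PBS pH 7.4, 0.01% Tween-20. Compound added for 30 min at RT, then streptavidin donor/nickel chelate acceptor beads (10 ug/mL) for 30 min.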
JMJD2A Tudor inh – blocks the human JMJD2A Tudor domain. O75164. 390,000 tested, 4.4% active. AlphaScreen JMJD2A-Tudor / H3K4me3 peptide binding. Potency, µM (highest dose often 114 µM), for the others: at the highest dose activity change, negative = inhibition, hits mostly inhibitors; note: potency is the fitted concentration of half-maximal effect; % is set by controls: 0 for no effect and ±100 for the full control effect; nearly all actives have a fitted effect of over 50% in size
An asterisk follows results filed as active; ! = not confirmed by another sample; [ ] = remark or other dose. Sampled rows, rich in hits. Any-hit rate of the full collection: about 10%. Unless noted, calls come from the whole dose curve; as a rule, active = well fitted inhibition curve with a large enough effect; inconclusive = small, poorly fitted or top-dose-only effect; inactive = no such curve, though single readings can be large or run the other way.

Results for CC1=C2C[C@H]3[C@@H](CC=C4C[C@@H](O)CC[C@@]43C)[C@@H]2CC[C@]12O[C@@H]1C[C@H](C)CN[C@H]1C2C (some centres undefined) ?
G9a inh: 7%[59 µM]

What do the screens show for `COc1cccc(N=Cc2c(O)n(Cc3ccco3)c(=O)[nH]c2=O)c1`?
G9a inh: inconclusive; BAZ2B block: -31%; CtBP-E1A inh: 0; Six1-Eya2 blk: -5; HP1b chromo inh: 18%; JMJD2A Tudor inh: -2%

How did COc1ccc(-n2c(O)c(/C(C)=N/Nc3ccccc3)c(=O)[nH]c2=O)cc1 do in these assays?
G9a inh: 40µM*; BAZ2B block: -6%; CtBP-E1A inh: -10; Six1-Eya2 blk: 0; HP1b chromo inh: 42%; JMJD2A Tudor inh: -15%

What do the screens show for `CC/C(=N\Nc1ccccc1)c1c(O)n(-c2ccccc2)c(=O)[nH]c1=O`?
G9a inh: 40µM*; BAZ2B block: -23%; CtBP-E1A inh: 2; Six1-Eya2 blk: -2; HP1b chromo inh: 55%; JMJD2A Tudor inh: -12%

How did Oc1ccc(Cl)cc1Sc1cc(Cl)ccc1O do in these assays?
CtBP-E1A inh: -10; Six1-Eya2 blk: 9; HP1b chromo inh: 0%[57 µM]; JMJD2A Tudor inh: inconclusive

What do the screens show for `CCN1CCN(CC(c2ccccc2)c2ccccc2)CC1`?
G9a inh: inconclusive; BAZ2B block: 10µM*; CtBP-E1A inh: -1; Six1-Eya2 blk: 0; HP1b chromo inh: inconclusive; JMJD2A Tudor inh: 0.79µM*

How did C=C1C/C(=C\C)C(=O)O[C@@H]2CCN3CC=C(COC(=O)[C@@]1(C)O)[C@H]23 do in these assays?
G9a inh: 22%[21.5 µM]

Results for NCCCN1CCN(c2ccccc2)CC1 ?
BAZ2B block: 20%; CtBP-E1A inh: -11; Six1-Eya2 blk: -2; HP1b chromo inh: -27%; JMJD2A Tudor inh: inconclusive

Results for Cc1ccc(-n2nc(C)c3c2NC(=O)CSC3c2ccc(O)cc2)cc1Cl (centres undefined) ?
G9a inh: 11%[59 µM]; BAZ2B block: -32%; HP1b chromo inh: inconclusive; JMJD2A Tudor inh: -16%

What do the screens show for `CC[C@H](C)/C=C(C)/C=C/C1=CC2=C(Cl)C(=O)[C@@](C)(OC(C)=O)C(=O)C2=CO1`?
CtBP-E1A inh: 3; Six1-Eya2 blk: -22; HP1b chromo inh: 50µM*; JMJD2A Tudor inh: 56µM*

How did Cc1cccc(N2CCN(C(=O)c3ccc(CNc4c(N5CCC(C)CC5)c(=O)c4=O)cc3)CC2)c1C do in these assays?
G9a inh: 30%[59 µM]; BAZ2B block: inconclusive; CtBP-E1A inh: -4; Six1-Eya2 blk: 0; HP1b chromo inh: -10%; JMJD2A Tudor inh: -23%

What do the screens show for `O=C1C(Cl)=CC(=Nc2ccc(O)cc2)C=C1Cl`?
G9a inh: inconclusive; BAZ2B block: 32µM*; CtBP-E1A inh: -1; Six1-Eya2 blk: -17; HP1b chromo inh: 14µM*; JMJD2A Tudor inh: 45µM*

What do the screens show for `Cc1cc(C)cc(-n2c(C)cc(/C=C3\C(=O)NC(=O)N(C)C3=O)c2C)c1`?
G9a inh: 0%[59 µM]; BAZ2B block: 1%; CtBP-E1A inh: 2; Six1-Eya2 blk: 1; HP1b chromo inh: 30%; JMJD2A Tudor inh: 0%[57.1 µM]

Results for COc1cccc(CN2CCN(Cc3cccc(F)c3)CC2)c1 ?
BAZ2B block: 35µM*; Six1-Eya2 blk: 2; HP1b chromo inh: inconclusive; JMJD2A Tudor inh: 7.9µM*

Results for NCC(CP(=O)(O)O)c1ccc(Cl)cc1 (centres undefined) ?
G9a inh: 4%[59 µM]

What do the screens show for `Nc1c(C(=O)NCc2ccco2)c2nc3ccccc3nc2n1CCN1CCOCC1`?
G9a inh: 50µM*; BAZ2B block: 8%; CtBP-E1A inh: -73*; Six1-Eya2 blk: inconclusive; HP1b chromo inh: 59%; JMJD2A Tudor inh: -10%

How did COC(=O)CSC1=NN1c1cc(C)nc(N)n1 do in these assays?
G9a inh: 50µM*; BAZ2B block: 2%; CtBP-E1A inh: 0; Six1-Eya2 blk: 9; HP1b chromo inh: 49%; JMJD2A Tudor inh: -9%

What do the screens show for `CCCN1CCc2cc(O)cc3c2C1Cc1ccc(O)c(O)c1-3` (centres undefined)?
G9a inh: 0.32µM*

How did Cc1cccc(OCCn2cccc2/C=C2/C(=O)NC(=O)N(Cc3ccco3)C2=O)c1 do in these assays?
BAZ2B block: 45µM*; CtBP-E1A inh: -3; Six1-Eya2 blk: -29; HP1b chromo inh: 20%; JMJD2A Tudor inh: -29%

Results for COP(=S)(OC)Oc1ccc(S(=O)(=O)N(C)C)cc1 ?
G9a inh: 10µM*

How did CC(N)C(=O)NC1C2C(=C(O)CC(O)C2O)C(=O)OC1(C)C(Cl)Cl (centres undefined) do in these assays?
CtBP-E1A inh: 0; Six1-Eya2 blk: -1; HP1b chromo inh: -10%; JMJD2A Tudor inh: 25µM*

How did CC(C)c1cccc(O)c(=O)c1 do in these assays?
G9a inh: 11µM*!; BAZ2B block: 56µM*; CtBP-E1A inh: -5; Six1-Eya2 blk: -17; HP1b chromo inh: 49%; JMJD2A Tudor inh: -23%

Results for CC/C(=N\NC(=O)Nc1ccccc1)c1c(O)n(Cc2ccccc2)c(=O)[nH]c1=O ?
G9a inh: -22%; BAZ2B block: -2%; CtBP-E1A inh: 0; Six1-Eya2 blk: 0; HP1b chromo inh: 40%; JMJD2A Tudor inh: -27%

What do the screens show for `Cc1ccc(S(=O)(=O)Oc2ccccc2C=C2C(=O)N(C)C(=O)N(C)C2=O)cc1`?
BAZ2B block: 0%; CtBP-E1A inh: -1; Six1-Eya2 blk: -13; HP1b chromo inh: 46%; JMJD2A Tudor inh: 0%

What do the screens show for `Cc1cc2ccccc2n1CCNC(=O)COc1ccccc1`?
G9a inh: 50µM*; BAZ2B block: inconclusive; CtBP-E1A inh: -26; Six1-Eya2 blk: -9; HP1b chromo inh: inconclusive; JMJD2A Tudor inh: 20µM*

Results for Cc1ccc(/C=C2\C(=O)NC(=O)N(CCc3ccc(F)cc3)C2=O)o1 ?
G9a inh: 3.2µM*; BAZ2B block: -8%; Six1-Eya2 blk: 3; HP1b chromo inh: 27%; JMJD2A Tudor inh: -24%

How did C=CCc1c(C)nc(C)nc1N/N=C/c1ccc(N(C)C)cc1 do in these assays?
G9a inh: 24%[59 µM]; BAZ2B block: inconclusive; CtBP-E1A inh: -9; Six1-Eya2 blk: -9; HP1b chromo inh: 6%; JMJD2A Tudor inh: 17%[11.4 µM]

Results for CCOP(=O)(OCC)C(NC(=O)c1ccc(Cl)cc1)=C(Cl)Cl ?
G9a inh: 46%[0.501 µM]; BAZ2B block: -10%; CtBP-E1A inh: -4; Six1-Eya2 blk: 2; HP1b chromo inh: 19%; JMJD2A Tudor inh: -4%

How did COC(=O)C(O)(c1c(C)[nH]n(-c2ccccc2)c1=O)C(F)(F)F (centres undefined) do in these assays?
G9a inh: 32µM*; BAZ2B block: inconclusive; CtBP-E1A inh: -6; Six1-Eya2 blk: -10; HP1b chromo inh: 45%; JMJD2A Tudor inh: -30%[57.1 µM]

Bioassay records deposited in PubChem by National Center for Advancing Translational Sciences (NCATS).
